These results are taken from PubChem BioAssay.

Records with an inconclusive call do not appear. Active and inactive are the calls of the source.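 Rule for the calls, unless noted: active = RAM network inhibition above 8.4% in each of two replicates, 3 SD over the compound average; inconclusive = above 8.4% inhibition in only one replicate; inactive = 8.4% inhibition or less in each replicate.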

Assay [1] in a line: reducers of endogenous Her2 protein level, primary screen, SKBR3 breast tumor cells, AlphaScreen, ATP viability (AID 461;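 active = Her2 level under about 52% in both replicate screens, with viability over 70% of control, limit read from the data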;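 for Her2 level: lower value means less Her2 protein in the cells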;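 for viability: percent of carrier control wells set as 100% viability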). The note with it: 18-24 h, measured here: SKBR3 viability, ATP luminescence, at 10 µM.
Assay [2] deals with Receptor tyrosine-protein kinase erbB-2 (Homo sapiens) (UniProt P04626). The assay is described as above. The note with it: 18-24 h, at 10 µM, stronger effect = lower value.
Receptor tyrosine-protein kinase erbB-2 (Homo sapiens), sequence (P04626 whole entry, looked up): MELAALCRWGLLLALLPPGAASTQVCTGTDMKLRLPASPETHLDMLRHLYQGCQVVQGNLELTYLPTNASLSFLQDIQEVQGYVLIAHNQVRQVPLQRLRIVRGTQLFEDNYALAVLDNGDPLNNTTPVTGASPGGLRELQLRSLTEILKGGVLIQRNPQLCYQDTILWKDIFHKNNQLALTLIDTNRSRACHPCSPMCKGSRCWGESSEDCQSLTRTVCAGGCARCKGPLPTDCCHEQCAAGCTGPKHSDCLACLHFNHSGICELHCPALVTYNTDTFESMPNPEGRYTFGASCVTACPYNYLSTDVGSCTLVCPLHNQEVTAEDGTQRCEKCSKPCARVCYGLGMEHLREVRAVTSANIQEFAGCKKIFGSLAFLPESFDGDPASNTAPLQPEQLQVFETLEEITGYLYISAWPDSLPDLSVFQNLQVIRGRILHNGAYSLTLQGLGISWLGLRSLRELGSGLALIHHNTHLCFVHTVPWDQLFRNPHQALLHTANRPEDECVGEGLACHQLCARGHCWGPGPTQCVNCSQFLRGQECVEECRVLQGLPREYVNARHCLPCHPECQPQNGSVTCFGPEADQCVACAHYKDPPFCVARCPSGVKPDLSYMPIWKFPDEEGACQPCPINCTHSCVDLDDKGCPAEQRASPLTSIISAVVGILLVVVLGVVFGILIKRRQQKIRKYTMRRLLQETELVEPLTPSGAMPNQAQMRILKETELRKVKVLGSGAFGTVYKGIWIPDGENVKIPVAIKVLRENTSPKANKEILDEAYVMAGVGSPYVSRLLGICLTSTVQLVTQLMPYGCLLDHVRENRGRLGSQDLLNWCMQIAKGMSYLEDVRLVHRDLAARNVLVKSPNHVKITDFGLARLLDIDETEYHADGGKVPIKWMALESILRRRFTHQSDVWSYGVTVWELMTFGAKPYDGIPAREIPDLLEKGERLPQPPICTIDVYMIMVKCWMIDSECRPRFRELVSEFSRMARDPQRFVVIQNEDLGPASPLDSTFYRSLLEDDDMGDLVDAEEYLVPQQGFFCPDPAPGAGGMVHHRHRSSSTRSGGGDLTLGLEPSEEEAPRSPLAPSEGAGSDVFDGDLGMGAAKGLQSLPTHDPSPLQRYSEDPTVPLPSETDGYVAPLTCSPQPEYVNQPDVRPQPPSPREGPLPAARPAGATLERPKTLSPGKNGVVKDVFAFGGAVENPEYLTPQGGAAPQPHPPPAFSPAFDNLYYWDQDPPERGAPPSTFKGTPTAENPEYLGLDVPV
Assay [3] is described as follows: SK-BR-3 cell growth inhibitors, pilot screen, 24 h, human (AID 572;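 active = viability at or below 10% of carrier control in both of two separate runs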;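 note: compound exposure lasted between 18 and 24 h rather than exactly 24 h; 100% = carrier-treated control wells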). Conditions: SK-BR-3 viability, CellTiter-Glo luminescence, at 10 µM, stronger effect = lower value. On the technique in general: In ATP-based viability assays light output follows the ATP content of the culture.
The nature of assay [4]: HUVEC growth inhibition – cell-based, human, primary screen (AID 575;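 active = viability at or below 30% in both replicate assays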;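 note: 100% = median of untreated cell wells with 0.1% DMSO on each plate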). Conditions: HUVEC proliferation, CellTiter-Glo luminescence, 72 h; at 10 µM; stronger effect = lower value.
Assay [5] in a line: growth inhibitors of H69AR lung tumor, primary screen, human, duplicate replicates (AID 580;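 active = viability at or under a set limit in both replicates, limit being median viability minus 3 SD, cut at about 48% in these data, passing the limit was not always enough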;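 note: 100% = mean luminescence of untreated wells and 0% = no signal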). Conditions: H69AR lung tumor cells viability, ATP luminescence, 72 h; at 10 µM; stronger effect = lower value.
Assay [6] in a line: reversal of MRP1-mediated doxorubicin resistance, pilot screen, H69AR cells, doxorubicin co-treatment (AID 601;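 active = viability loss from added drug above about 55%, and viability with drug at most 40%, in both replicates, limit read from the data, passing the limit was not always enough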). The note with it: CellTiter-Glo, 72 h, at 10 µM; for differential viability (reversal): stronger effect = higher value.
The nature of assay [7]: 384-well plate pilot, post-Golgi transport modulator project, inhibition of yeast transport mutant growth (AID 636; in the data active = inhibition above about 31%). Conditions: absorbance 615 nm, about 18 h, stronger effect = higher value.
Assay [8] is described as follows: growth suppression of yeast trafficking mutant, preliminary HTS, modulators of trafficking downstream of Golgi apparatus project, 1536-format plate, OD 615 nm (AID 637; in the data active = inhibition above about 30%). Conditions: yeast transport mutant growth, absorbance 615 nm, 18 h; stronger effect = higher value.
A short description of assay [9]: OD615 S. cerevisiae growth inhibition, permissive medium, pilot counter-assay, permissive growth control for S. cerevisiae lifespan shortening project (AID 705;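 active = growth inhibition above 25% in both replicates, a cutoff set 3 SD above the mean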). The note with it: OD615, 24 h, at 10 µM, stronger effect = higher value.
Assay [10] is described as follows: Restrictive medium S. cerevisiae growth inhibition, OD615, pilot screen of yeast lifespan reduction project, restrictive growth control (AID 706;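 active = growth inhibition above a set limit, 3 SD over mean compound inhibition, in both replicates, cut at about 43% in these data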;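 note: modified DeaD lifespan yeast strain shifted to restrictive glucose medium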). The note with it: OD615, 48 h, at 10 µM, stronger effect = higher value.
A short description of assay [11]: growth suppression of beta-catenin knockout HCT116, pilot screen, human colon tumor cells (AID 823;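 active = cell viability at or below a set limit in both duplicate runs, the limit being the all-compound median minus 4 SD, cut at about 23% in these data, passing the limit was not always enough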;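 note: 0% = wells killed by 20 µM Hyamine and 100% = untreated DMSO cell wells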). Conditions: CellTiter-Glo, 60 h, at 10 µM, stronger effect = lower value.
A short description of assay [12]: growth suppression of PTEN-deleted HCT116, pilot screen, cell-based, HCT116 clonal line, CellTiter-Glo (AID 824;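 active = viability at or below 27.92% in each of two runs, the all-compound median minus 4 SD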;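 note: 0% = 20 µM Hyamine control and 100% = vehicle cell control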). The note with it: 60 h, at 10 µM, stronger effect = lower value.
The nature of assay [13]: inhibitors of the yeast RAM network, pilot screen, dse1pr::URA3 reporter, 5-FOA selection (AID 869;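 active = inhibition over a set limit, the all-compound mean plus 3 SD, in both replicate runs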;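 note: 0% = DMSO wells with no growth and 100% = 10 µM 1-NA-PP1 with full growth; RAM network block rescues cells from 5-FOA so hits raise OD615 growth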). The note with it: S. cerevisiae dse1pr::URA3 5-FOA growth, OD615, 2 d; at 10 µM; stronger effect = higher value; strain carries analog-sensitive mutant Cbk1 kinase.
Assay [14] can be described thus: RAM signaling pathway blockade in yeast – S. cerevisiae, Pdr1DBD-CYC8 efflux-inhibited sensitized strain, primary screen (AID 1298).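 Note: 0% = DMSO untreated cells without growth and 100% = 10 µM 1-NA-PP1 full growth; higher means more yeast growth rescued from 5-FOA killing.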 Conditions: S. cerevisiae cbk1-as DSE1-URA3 strain, 5-FOA growth OD615, 2 d; at 50 µM; stronger effect = higher value.
Assay [15] is described as follows: viability gain of MRP-1-high H69AR cells under doxorubicin, pilot screen, MRP-1 activator project, CellTiter-Glo, duplicate (AID 807;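 active = viability increase at or above a cutoff of the median across tested compounds plus 3 SD, cut at about 8.5% in these data, passing the limit was not always enough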;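 note: compound pretreatment 18-22 h then 72 h combined with doxorubicin; 0% = doxorubicin alone and 100% = vehicle without doxorubicin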). Conditions: H69AR viability with doxorubicin, CellTiter-Glo luminescence; at 10 µM; stronger effect = higher value.
The mark [16] stands for this setting: H69AR cells + 2 uM doxorubicin, measured here: viability with 2 uM doxorubicin, stronger effect = lower value.
[17] abbreviates: H69AR cells, compound alone cytotoxicity.

With `Cc1noc(/C=C/N(C)C)c1S(=O)(=O)N1CCCC(C(=O)N2CCCCC2)C1` (stereo not given), the viability (as a rule, a read-out of living cells in per cent, often relative to untreated cells) in assay [1] was 84%; in assay [3], 84% (inactive); in assay [4] it was 95.9% (inactive); in assay [5], 97.3% (inactive); in assay [6] (setting [16]), 101%; in assay [6] (setting [17]), 97.3%. For the same compound, the viability is 87.4% (inactive) in [11] and 85.2% (inactive) in [12]. Also, the Her2 level in [2] is 97% (inactive). In assay [6] (H69AR cells + 2 uM doxorubicin), the differential viability (reversal) was -3.44% (inactive). For the same compound, the inhibition (in general, the drop in the measured response relative to a control, in per cent) in assay [7] is 1.07% (inactive); in [8], -7.21% (inactive); in [13] it was 1.34% (inactive). Further, the growth inhibition in assay [9] was 4.08% (inactive); in assay [10], 5.73% (inactive). Further, in assay [14], the RAM network inhibition is 5.03% (inactive).

`CSc1ccccc1NC(=O)C1CCCO1` (stereo not given): the viability was 97.5% in assay [1]; 97.5% (inactive) in [3]; 102% (inactive) in [4]; 93.9% (inactive) in [5]; 94.2% in assay [6] (setting [16]); 93.9% in assay [6] (setting [17]). Moreover, in assay [12], the viability was 98.6% (inactive). Also, the Her2 level in [2] is 110% (inactive). Further, the differential viability (reversal) in [6] (H69AR cells + 2 uM doxorubicin) is -0.325% (inactive). The figures for the inhibition in assay [7], in assay [8] and in [13] were 1.73% (inactive), -6.03% (inactive) and 0.11% (inactive), respectively. Further, the figures for the growth inhibition in [9] and in assay [10] were -8.35% (inactive) and -0.95% (inactive), respectively. Also, the viability increase in assay [15] was -2.61% (inactive). In addition, the RAM network inhibition in assay [14] was 2.42% (inactive).

With `COc1ccc(NC(=O)CC2Sc3ncnn3C2=O)cc1` (stereo not given), the viability is 109% in assay [1]; 109% (inactive) in assay [3]; 88.3% (inactive) in assay [4]; 111% (inactive) in [5]; 83.5% in assay [6] (setting [16]); 111% in [6] (setting [17]). The viability is 95.2% (inactive) in [11] and 104% (inactive) in [12]. Further, the Her2 level in assay [2] is 80.5% (inactive). For the same compound, the differential viability (reversal) in [6] (H69AR cells + 2 uM doxorubicin) is 27% (inactive). In addition, the inhibition in [7] was 0.77% (inactive); in assay [8], 4% (inactive); in assay [13], 1.05% (inactive). In assay [10], the growth inhibition was 22.2% (inactive). Also, the viability increase in assay [15] was -3.8% (inactive). Also, the RAM network inhibition in assay [14] was 6.37% (inactive).

On to `CCN1CCN(c2ncnc3c2cnn3-c2ccc(C)cc2C)CC1`, for which the viability was 85.5% in [1]; 85.5% (inactive) in assay [3]; 99.8% (inactive) in assay [4]; 73.7% (inactive) in assay [5]; 85.1% (inactive) in assay [11]; 81.6% (inactive) in [12]. Further, in assay [2], the Her2 level was 96% (inactive). The inhibition in assay [7] was -6.4% (inactive); in assay [8], 7.7% (inactive); in assay [13], 0.395% (inactive). Further, the growth inhibition in assay [9] is -5.99% (inactive); in assay [10], -11% (inactive). Also, in [15], the viability increase is -6.88% (inactive). Also, the RAM network inhibition in assay [14] was 0.63% (inactive).

As to `O=C(Cn1ncc2c1-c1ccccc1OC2)N1CCc2ccccc21`, the viability in assay [1] is 83.5%; in assay [3] it was 83.5% (inactive); in assay [4], 96.2% (inactive); in [5] it was 84.3% (inactive); in assay [6] (setting [16]), 85.2%; in assay [6] (setting [17]), 84.3%. Moreover, the viability in [11] was 93.4% (inactive); in assay [12] it was 88.4% (inactive). Moreover, the Her2 level in assay [2] is 100% (inactive). For the same compound, the differential viability (reversal) in assay [6] (H69AR cells + 2 uM doxorubicin) was -0.91% (inactive). For the same compound, the inhibition is 0.51% (inactive) in [7], -5.33% (inactive) in [8] and -0.23% (inactive) in assay [13]. Further, the growth inhibition in assay [10] was -6.7% (inactive). For the same compound, in [15], the viability increase was -0.77% (inactive). Further, in assay [14], the RAM network inhibition is 6.41% (inactive).

As to `COc1ccc(-c2nnc3sc(C(C)N4C(=O)c5ccccc5C4=O)nn23)cc1` (stereo not given), the viability in [1] is 84%; in [3], 84% (inactive); in assay [4], 96.8% (inactive); in assay [5], 90.9% (inactive); in [6] (setting [16]) it was 101%; in [6] (setting [17]) it was 90.9%. For the same compound, the viability is 101% (inactive) in assay [11] and 96.5% (inactive) in [12]. Besides, in [2], the Her2 level was 111% (inactive). The differential viability (reversal) in assay [6] (H69AR cells + 2 uM doxorubicin) was -9.99% (inactive). For the same compound, the inhibition was 2.13% (inactive) in assay [7], -2.67% (inactive) in [8] and 1.46% (inactive) in [13]. Moreover, the growth inhibition in [10] is 53.1% (active). Moreover, the viability increase in assay [15] is -2.35% (inactive). The RAM network inhibition in assay [14] is -1.51% (inactive).

As to `Cn1c(SCC(=O)c2cc3ccccc3o2)nnc1-c1ccccc1`, the viability in [1] is 96.5%; in assay [3], 96.5% (inactive); in assay [4], 105% (inactive); in [5], 84.3% (inactive); in [6] (setting [16]), 81.1%; in [6] (setting [17]), 84.3%. The viability in [11] is 97.9% (inactive); in [12], 96.8% (inactive). Also, the Her2 level in [2] is 97.5% (inactive). Further, in [6] (H69AR cells + 2 uM doxorubicin), the differential viability (reversal) is 3.21% (inactive). For the same compound, the inhibition in assay [7] was -6% (inactive); in [8] it was 13.3% (inactive); in assay [13], 1.88% (inactive). For the same compound, in assay [9], the growth inhibition is 10.3% (inactive). The viability increase in assay [15] is -3.83% (inactive). The RAM network inhibition in assay [14] was 6.5% (inactive).

Regarding `CCOC(=O)CCCOC(=O)c1ccc(S(=O)(=O)N(C)C)cc1`, the viability in assay [1] was 95%; in assay [3] it was 95% (inactive); in [4], 88.7% (inactive); in assay [5], 100% (inactive); in assay [6] (setting [16]), 98.7%; in [6] (setting [17]), 100%. In addition, the viability in assay [12] was 89.6% (inactive). Further, in [2], the Her2 level was 84.5% (inactive). Further, the differential viability (reversal) in assay [6] (H69AR cells + 2 uM doxorubicin) is 1.72% (inactive). Moreover, the inhibition in assay [7] was -6.49% (inactive); in [8], 2.79% (inactive); in assay [13], 1.5% (inactive). Further, the growth inhibition was -13.7% (inactive) in assay [9] and -2.25% (inactive) in assay [10]. Also, the viability increase in [15] is -2% (inactive). The RAM network inhibition in assay [14] is 4.96% (inactive).

For the compound `CCN(CC)c1ccc2cc(-c3nc4ccccc4[nH]3)c(=O)oc2c1`, the viability in assay [1] is 88%; in assay [3], 88% (inactive); in [4] it was 20.9% (active); in assay [5], 3.43% (active); in assay [6] (setting [16]) it was 3.78%; in assay [6] (setting [17]) it was 3.43%. Further, in assay [2], the Her2 level is 101% (inactive). Moreover, in assay [6] (H69AR cells + 2 uM doxorubicin), the differential viability (reversal) was -0.345% (inactive). For the same compound, the inhibition in assay [7] was 0.13% (inactive); in assay [8], -6.39% (inactive); in assay [13] it was -1.12% (inactive). The growth inhibition is -3.73% (inactive) in assay [9] and -16.3% (inactive) in [10]. Also, the viability increase in assay [15] is -7.61% (inactive). Moreover, the RAM network inhibition in assay [14] was 0.92% (inactive).

Take `CC(C)CC1NC2(C(=O)N(C)c3ccccc32)C2C(=O)N(C(C)C)C(=O)C12` (stereo not given): the viability in assay [1] is 86.5%; in assay [3], 86.5% (inactive); in assay [4], 83.3% (inactive); in assay [5], 99.1% (inactive); in assay [11], 103% (inactive); in [12], 103% (inactive). Moreover, in assay [2], the Her2 level was 110% (inactive). Besides, the results for the inhibition in assay [7], in [8] and in assay [13] were -1.73% (inactive), -0.33% (inactive) and 1.11% (inactive), respectively. Besides, the growth inhibition in assay [9] is 4.83% (inactive); in assay [10], 6.6% (inactive). Also, in [15], the viability increase was -1.13% (inactive). Besides, in assay [14], the RAM network inhibition is 2.88% (inactive).
